# Screens (PubChem)
# Shown are actives, neighbours in structure and some others; about 19% of the full set was active somewhere.
# IL-1B inflam inh: blocks inflammasome-driven IL-1 beta release | THP-1 LPS/ATP IL-1B secretion, AlphaLISA, 16 h; hits give low values | activity change, % at 57.5 µM | hit rate 4.7% among 360,000 | AID 743279; in the data active = activity change below about -50%; inconclusive = mostly about -30% to -49%; note: % is set by controls: 0 for no effect and ±100 for the full control effect
#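 THP-1 cells pretreated 1 hr with compounds (up to 57.5 uM final), then stimulated with LPS (250 ng/mL final) plus ATP (1.25 mM final); secreted IL-1B measured by AlphaLISA after 16 hr, decreased signal indicating inhibition.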
# HepG2 viability: counter-screen for TGF-b inhibitors: cytotoxicity in HepG2 cells | HepG2 CAGA-GFP viability, ATP luminescence, 18 h | AID 588856 | hit rate 0.76% among 410,000 | Potency, µM (highest dose often 46.1 µM), inactives show at the highest dose activity change, negative = cytotoxicity, usual class: cytotoxic; note: potency is the fitted concentration of half-maximal effect
#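 CellTiter-Glo luminescence gave cytotoxicity after 18 hours at 37 degrees C. The cells were HepG2 CAGA-GFP in 1% FBS DMEM, stimulated with 500 pg/mL TGF-beta after compound addition. %Activity was normalised to no-cell wells (complete cell-killing) and DMSO (no toxicity), and curves were fitted and classified.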
# TGFb inhibitor: inhibitors of TGF-b signaling; HepG2 CAGA-GFP TGF-b/SMAD3 reporter, GFP fluorescence, 18 h; TGF-beta stimulated, 500 pg/mL final; hit rate 1.2% among 410,000; AID 588855; Potency, µM (doses to about 46.1 µM), for inactives: at the highest dose activity, negative = inhibition, usual class: inhibitors; note: potency is the fitted concentration of half-maximal effect; % is set by controls: 0 for no effect and ±100 for the full control effect; nearly all actives have a fitted effect of over 65% in size
#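 Smad-responsive CAGA-GFP expression was quantified in HEPG2 cells exposed to compounds and 500 pg/mL final TGF-beta for 18 h at 37 degrees C; unstimulated wells defined full inhibition.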
# DT40 TDP1 CPT: growth inhibition of DT40 Tdp1-/-;hTDP1 cells with camptothecin (screen for TDP1 inhibitors) | AID 686979 | chicken DT40 Tdp1-/-;hTDP1 cells + 20 nM CPT, ATP luminescence, 48 h | hit rate 12% among 420,000 | Potency, µM (highest dose often 46.2 µM), inactives show at the top dose activity change, negative = growth inhibition, usual class: inhibitors; note: potency is the fitted concentration of half-maximal effect; % is set by controls: 0 for no effect and ±100 for the full control effect; nearly all actives have a fitted effect of over 55% in size
#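 Chicken DT40 Tdp1-/- cells stably complemented with human TDP1 were seeded at 400 cells/well in medium containing 20 nM camptothecin, exposed to pin-transferred compounds, and grown at 37 °C for at least 48 hr. Viability was read as ATP luminescence.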
# TDP1 inh: blocks human tyrosyl-DNA phosphodiesterase 1 | hit rate 0.28% among 350,000 | recombinant TDP1, AlphaScreen DNA substrate cleavage | Potency, µM (titrated, usually from 130 µM), for inactives: at the highest dose activity change, negative = inhibition, usual class: inhibitors; note: potency is the fitted concentration of half-maximal effect; % is set by controls: 0 for no effect and ±100 for the full control effect; nearly all actives have a fitted effect of over 40% in size
# Target sequence (Q9NUW8 whole entry, looked up): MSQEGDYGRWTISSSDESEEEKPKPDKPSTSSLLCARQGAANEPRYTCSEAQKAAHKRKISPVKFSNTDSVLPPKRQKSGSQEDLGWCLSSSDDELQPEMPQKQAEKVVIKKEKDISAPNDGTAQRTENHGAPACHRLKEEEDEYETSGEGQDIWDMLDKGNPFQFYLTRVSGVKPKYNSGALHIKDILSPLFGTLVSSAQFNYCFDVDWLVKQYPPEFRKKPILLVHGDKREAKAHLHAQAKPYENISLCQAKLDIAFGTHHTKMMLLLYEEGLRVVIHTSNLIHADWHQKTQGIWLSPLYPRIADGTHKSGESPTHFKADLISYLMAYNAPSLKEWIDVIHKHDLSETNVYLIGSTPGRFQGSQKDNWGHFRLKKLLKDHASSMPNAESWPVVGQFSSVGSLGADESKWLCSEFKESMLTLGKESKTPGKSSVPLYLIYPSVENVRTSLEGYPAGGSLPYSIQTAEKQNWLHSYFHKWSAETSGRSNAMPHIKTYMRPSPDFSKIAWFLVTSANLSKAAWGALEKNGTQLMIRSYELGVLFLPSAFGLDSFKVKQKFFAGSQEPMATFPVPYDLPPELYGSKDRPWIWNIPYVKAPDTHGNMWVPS
#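 AlphaScreen read-out: signal falls as enzyme removes the 3' tyrosine-FITC from a 5'-biotinylated DNA oligo (15 nM, 5 min, RT). Enzyme was E. coli-made recombinant Tdp1 at 1 nM, exposed to compound for 15 min beforehand; beads 10 ug/ml, 10 min.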
# TDP1 cell noCPT: qHTS for Inhibitors of human tyrosyl-DNA phosphodiesterase 1 (TDP1): qHTS in cells in absence of CPT | DT40 Tdp1-/- hTDP1 cells, no CPT, ATP luminescence, 48 h | AID 686978, 2013 | hit rate 15% among 420,000 | Potency, µM (doses to about 46.2 µM), for inactives: at the highest dose activity change, negative = growth inhibition, most hits filed as inhibitors; note: potency is the fitted concentration of half-maximal effect; % is set by controls: 0 for no effect and ±100 for the full control effect; nearly all actives have a fitted effect of over 55% in size
#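 Chicken DT40 Tdp1-/- cells complemented with human TDP1, screened without camptothecin (DMSO vehicle only), 400 cells/well. Compounds pin-transferred, cells incubated at 37 °C for at least 48 hr. Growth read as ATP-dependent luminescence (CellTiter-Glo, 30 min at RT).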
# * marks the source's active call; other numbers are inactive results; ? = inconclusive; . = not tested or not shown; [ ] = another dose, or the depositor's remark. Unless noted, calls come from the whole dose curve; as a rule, active = well fitted curve in the direction sought with a large enough effect; inconclusive = small, poorly fitted or top-dose-only effect, or another doubt; inactive = no such curve, though single readings can be large; an effect the other way counts as inactive or inconclusive.
SMILES,IL-1B inflam inh,HepG2 viability,TGFb inhibitor,DT40 TDP1 CPT,TDP1 inh,TDP1 cell noCPT
CCc1ccc(-c2ccc3nnc(SCC(=O)Nc4cccc(C(C)=O)c4)n3n2)cc1,.,-6.5%,0.4%,-21.3%,0.0%,?
Cc1ccc(CC(C(=O)O)C(C)C(=O)Nc2ccc(F)cc2)cc1 (stereo not drawn),16.4,-1.2%,-4.8%,-3.8%,.,4.0%
COc1cc2cnc(-c3ccccc3)c(-c3ccc(C#N)cc3)c2cc1OC,-22.2,-7.5%,12.5%,?,1.1%,16.4µM*
CCn1cc(C(=O)NCCCOC(C)C)c(=O)c2cc(S(=O)(=O)N3CCC(C)CC3)ccc21,2.6,-3.5%,-19.1%,?,0.1%,?
Cc1cccc(N2CCN(c3ncnc4c3nc3n4CCCCC3)CC2)c1C,.,-38.5%,?,25.9µM*,5.0%,?
CCC1CN(C(=O)Nc2ccccc2C(F)(F)F)c2ccccc2O1 (stereo not drawn),.,-0.3%,-2.0%,6.1%,7.8%,1.7%
CCSc1nc2c([nH]c3ccccc32)c(=O)n1-c1ccc(F)cc1,.,-28.8%,-1.1%,20.6µM*,3.3%,?
COc1ccc(-c2csc(Nc3ccc(S(=O)(=O)Nc4cc(OC)nc(OC)n4)cc3)n2)cc1,-75.2*,-11.1%,?,1.1%,2.7%,-3.2%
Cc1cc2c(cc1S(=O)(=O)NCc1ccc(F)cc1)OCCN2C,.,-20.0%,-13.0%,-3.8%,-3.9%,-17.6%
COc1ccc(C2C(C#N)=C(SCC(=O)Nc3ccc(C)cc3)NC3=C2C(=O)CC(C)(C)C3)cc1 (stereo not drawn),-56.6*,-6.9%,?,23.1µM*,3.9%,16.4µM*
O=c1[nH]nc(-c2ccc(F)cc2)cc1-c1ccccc1,-72.2*,4.2%,-2.1%,?,.,-29.3%
Cc1ccc(S(=O)Cc2nc(-c3ccc(C(=O)NC(C)c4ccccc4)cc3)oc2C)cc1 (stereo not drawn),.,-2.9%,6.5%,?,8.5%,14.6µM*
CCCCOc1cccc(C(=O)N(Cc2ccc(Cl)cc2)C2CCS(=O)(=O)C2)c1 (stereo not drawn),.,-12.2%,?,14.6µM*,4.2%,?
CC(=O)NC(c1ccccc1)c1cc(Cl)c2cccnc2c1O (stereo not drawn),86.8,-17.1%,?,?,1.8%,?
O=C(CSc1nc2c([nH]c3ccccc32)c(=O)n1-c1cccc(C(F)(F)F)c1)N1CCCC1,.,-33.7%,-15.2%,3.0%,0.0%,-0.1%
Clc1ccccc1OCc1nn2c(-c3ccncc3)nnc2s1,-19.4,-20.4%,-1.9%,-29.9%,.,?
Cc1ccc(NC(=S)N=Nc2c(O)[nH]c3ccccc23)cc1,0.0,-38.8%,3.98µM*,6.51µM*,8.0%,7.31µM*
CC[C@H](C)[C@H](NC(=O)[C@H](C)NC(=O)CNC(=O)[C@H](CCCN=C(N)N)NC(=O)[C@H](C)NC(=O)[C@H](CC(C)C)NC(=O)[C@H](CCC(=O)O)NC(=O)[C@H](CC(C)C)NC(=O)[C@H](C)NC(=O)[C@@H](N)CCC(=O)O)C(=O)N[C@@H](Cc1ccccc1)C(=O)N[C@@H](CCC(N)=O)C(=O)N[C@@H](C)C(=O)O,.,.,.,.,6.2%,.
S=c1nc(C2CC2)[nH]c2ccccc12,23.6,2.9%,-4.9%,?,-6.9%,?
CCC(C(=O)Nc1cc(F)ccc1F)n1nc(C)c2c(C)n(-c3ccc(C)cc3)nc2c1=O (stereo not drawn),-9.2,-12.6%,?,14.6µM*,2.6%,16.4µM*
O=C(c1noc2c1CSc1ccccc1-2)N1CCN(c2ccc(Cl)cc2)CC1,5.6,10.8%,-9.8%,-27.7%,0.1%,-5.3%
Oc1ccc(N2CCN(c3ncnc4sc(-c5ccccc5)cc34)CC2)cc1,-69.8*,-17.7%,-17.3%,?,9.3%,23.1µM*
Cc1cccc(OCCCCNCc2ccccc2)c1,-71.8*,-16.5%,9.1%,-14.3%,-5.3%,?
O=C(c1ccc(CNS(=O)(=O)c2ccc(Br)cc2)cc1)N1CCCCC1,21.2,-6.1%,-15.2%,?,5.0%,?
